For 40 molecules, Potency and outcome results are on record in PubChem BioAssay (Tox21).

Structures are written as SMILES. Inconclusive results are not listed. Where a call stands in place of a potency, no number is given. Calls of active or inactive are those of the source. The call rests on the fitted dose curve.

The target in this test is Acetylcholinesterase (Homo sapiens) (UniProt P22303). As to the kind of experiment: Acetylcholinesterase (AChE) small molecule antagonists: fluorescence cell-based qHTS assay (AID 1347398). Further: nearly all actives have a fitted effect of over 50% in size. Particulars: SH-SY5Y cells; Potency: AChE activity; outcome: AChE activity; series mostly up to 115 µM. An excerpt: National Center for Advancing Translational Sciences [NCATS]
Sequence of Acetylcholinesterase (Homo sapiens) (P22303 whole entry, looked up): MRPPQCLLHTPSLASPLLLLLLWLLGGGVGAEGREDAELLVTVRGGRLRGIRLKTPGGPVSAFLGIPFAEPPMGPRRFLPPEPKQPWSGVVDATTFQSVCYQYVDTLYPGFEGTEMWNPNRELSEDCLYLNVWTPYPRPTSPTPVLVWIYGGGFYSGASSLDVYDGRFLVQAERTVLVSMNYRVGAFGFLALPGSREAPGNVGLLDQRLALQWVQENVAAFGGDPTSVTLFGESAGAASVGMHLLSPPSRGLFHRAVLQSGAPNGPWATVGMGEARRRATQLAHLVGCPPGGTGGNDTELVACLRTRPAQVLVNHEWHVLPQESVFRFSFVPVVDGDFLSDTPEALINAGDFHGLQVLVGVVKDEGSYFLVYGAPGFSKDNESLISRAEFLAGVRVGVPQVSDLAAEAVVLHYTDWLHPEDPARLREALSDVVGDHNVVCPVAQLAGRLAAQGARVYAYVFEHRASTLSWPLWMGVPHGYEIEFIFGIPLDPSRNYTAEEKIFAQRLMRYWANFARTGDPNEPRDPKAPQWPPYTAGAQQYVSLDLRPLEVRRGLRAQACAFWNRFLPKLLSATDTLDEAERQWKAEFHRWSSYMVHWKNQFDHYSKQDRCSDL
Division of Preclinical Innovation [DPI]
U.S. Environmental Protection Agency [EPA]
National Institutes of Environmental Health Sciences [NIEHS]
National Toxicology Program [NTP]
U.S. Food and Drug Administration [FDA]
Acetylcholinesterase (AChE) is the primary cholinesterase in the body that hydrolyzes a key neurotransmitter, acetylcholine. Inhibition of AChE activity can lead to neurotoxicity. Known inhibitors of AChE include organophosphorous pesticides (OP), chemical warfare agents, drugs, and various phytochemicals.
A homogenous cell-based assay using Amplitetrade mark Fluorimetric Acetylcholinesterase Assay Kit *Green Fluorescence* (AAT Bioquest, Sunnyvale, CA) was used to evaluate the chemicals in the Tox21 10K library that inhibit AChE activity. The assay uses Thiolite Green to quantify the thiocholine produced from the hydrolysis of acetylthiocholine by AChE from the SH-SY5Y cells. AChE can hydrolyze acetylthiocholine to create thiocholine. Thiolite Green is fluorescent when reacting with thiocholine. It has spectral properties similar to those of fluorescein. The fluorescence intensity of Thiolite Green is used to measure AChE activity. Its signal can be easily read by a fluorescence microplate reader at Ex/Em = 490/520 nm.
Tox21 Assay Protocol Summary:
For cell-based AChE assay, 2,000 SH-SY5Y cells in 4 uL/well were dispensed into black, clear-bottom 1536-well plates using a Multidrop Combi (Thermo Scientific) dispenser. The assay plates were incubated overnight at 37 C to allow cells to attach to the wells, followed by the transfer of 23 nL compound or DMSO (vehicle control) by a Pintool station (Wako Automation, CA). The plates were incubated for 30 min at 37 C and 5% CO2, followed by the addition of 4 uL of detection cocktail solution (ThioliteGreen, acetylthiocholine) into each well using Flying Reagent Dispenser (Beckman Coulter, CA) and then following 40 min incubation at room temperature. Fluorescent intensity (Ex/Em = 490/520 nm) was measured using an Envision plate reader (PerkinElmer, MA).
With `C=CC(=O)OCCCCCCCCCC`, the Potency entry is “inactive”. Same read-out and setting: for `CCOC(=O)c1ccc(N)cc1` the value was “inactive”; for `Cc1cccc(C)c1NC(=O)CN1CCN(CCCC(c2ccc(F)cc2)c2ccc(F)cc2)CC1`, “inactive”. On the same count and under the same terms, for `O=C(O)Cc1ccc(Cl)cc1Cl` the value was “inactive”; for `FC(F)(F)c1ccc(Cl)c(Cl)c1`, “inactive”; for `ON=C1CCCCC1`, “inactive”. Same read-out and setting: for `OC12N=C(c3ccccc3)SC1Cc1cc(Cl)ccc12` (stereo not given) the value was “inactive”; for `O=S(=O)(O)CCCN1CCOCC1`, “inactive”; for `CO[Si](CCCOCC1CO1)(OC)OC` (stereo not given), “inactive”. With `CC1=CCC(C(C)(C)O)CC1` (stereo not given), the Potency result was “inactive”. Same read-out and setting: for `CC1=CC(=O)CC(C)(C)C1` the value was “inactive”.

As to `Cc1c(N)cccc1[N+](=O)[O-]`, the Potency result is “inactive”. The same measure, in the same setting: for `CC1C(C)(C)C2=C(C(=O)CCC2)C1(C)C` (stereo not given) the value was “inactive”; for `C[Si]1(C)O[Si](C)(C)O[Si](C)(C)O[Si](C)(C)O1`, “inactive”.

`CCCCCCCCC=O`: the Potency result is “inactive”. Still for that read-out and setting: for `CC(C)(C)N` the value was “inactive”; for `CCCCCC(=O)O[C@]1(C(C)=O)CC[C@H]2[C@@H]3CCC4=CC(=O)CC[C@]4(C)[C@H]3CC[C@@]21C`, “inactive”; for `CCCCCCCCCCCCCO`, “inactive”. For `C/C=C(\C)C(=O)OCCc1ccccc1`, the Potency result is “inactive”. As to `c1ccc(SSc2ccccc2)cc1`, the Potency entry was “inactive”. The same measure, in the same setting: for `C[N+](C)(C)CC(O)CCl` (stereo not given) the value was “inactive”; for `COc1nccnc1NS(=O)(=O)c1ccc(N)cc1`, “inactive”; for `COc1ccc(C(=O)N2CCN(CC(=O)N3CCOCC3)CC2)cc1`, “inactive”. Regarding `CCCCC/C=C/C=C/C=O`, the Potency result is “inactive”. The same measure, in the same setting: for `C[C@]12CC[C@@H]3c4ccc(O)cc4C[C@@H](CCCCCCCCCS(=O)CCCC(F)(F)C(F)(F)F)[C@H]3[C@@H]1CC[C@@H]2O` (stereo not given in full) the value was “inactive”; for `NC1CCCCC1`, “inactive”. Still for that read-out and setting: for `O=C(O)CC(=O)O` the value was “inactive”. For the molecule `CCN(CC)c1ccc2c(C)cc(=O)oc2c1`, the Potency result was “inactive”. With `O=Cc1ccccc1C=O`, the Potency result was “inactive”.

Regarding `Cc1nnc(NS(=O)(=O)c2ccc(N)cc2)s1`, the Potency entry was “inactive”. For `C1CNCCN1`, the outcome was inactive.

For the molecule `O=C(NS(=O)(=O)/C=C/c1ccccc1)c1ccc(F)cc1Cl`, the Potency entry was “inactive”. The same measure, in the same setting: for `O=C(O)c1cc(Br)c(O)c(Br)c1` the value was “inactive”. The same measure, in the same setting: for `Cc1[nH]nc2c1N=C(c1ccccc1Cl)c1cc([N+](=O)[O-])ccc1N2` the value was “inactive”; for `CCC(C)c1nccnc1OC` (stereo not given), “inactive”; for `CC1=CC(C)(C)Nc2ccccc21`, “inactive”. On the same count and under the same terms, for `CC(C)(C)C(=O)CCc1ccc(Cl)cc1` the value was “inactive”; for `NCCS(=O)(=O)O`, “inactive”. Regarding `CC1=NN(c2ccc(C(=O)O)cc2)C(=O)C1`, the Potency result is “inactive”.

Regarding `NC(=O)Cc1cccc2ccccc12`, the Potency entry was “inactive”.
